# Laboratory results as given in PubChem BioAssay.
# Activity calls are given as the source filed them.
# Assay: plasmodial surface anion channel blockers, osmotic lysis – cell-based, P. falciparum Indochina, OD700, 1 h, primary screen (AID 1154)
# Conditions: P. falciparum Indochina infected RBC osmotic lysis, higher = more signal, called active from +8 up or from −8 down
row,Compound,z-score
1,Cc1cc2c(nc1C)CCCCN2CC(C)ON=C[C@@H](C)[C@H](OCc1ccccc1)C(C)C (stereo partly specified),1.34 (inactive)
2,CO[C@@H]1C=CCC(=O)N2CCC[C@H]2C(=O)OC[C@@H](C)C(=O)OC[C@H]1C,0.0026 (inactive)
3,CO[C@@H]1C=CCC(=O)N[C@@H](C)C(=O)OC[C@@H](OC)[C@H](C)CCCC(=O)OC[C@H]1C,-1.15 (inactive)
4,COc1ccc(COC(=O)NN=C2C[C@@H](O)[C@@H](O)[C@@H]3[C@@H]4C(=O)N(c5ccc(F)cc5F)C(=O)[C@@H]4CC[C@H]23)cc1,30.2 (active)
5,CC(C)[C@@H](OCc1ccccc1)[C@H](C)C=NOC[C@@H](O)COCc1ccco1,0.726 (inactive)
6,O=C1[C@H]2[C@H]3[C@H](O)[C@H](O)CC(=NOCc4ccccc4)[C@@H]3CC[C@H]2C(=O)N1C[C@@H]1CCCO1,-0.132 (inactive)
7,CC(C)=CCCC(C)=CCON=C1C[C@@H](O)[C@@H](O)[C@@H]2[C@@H]3C(=O)N(C(C)(C)C)C(=O)[C@@H]3CC[C@H]12,-0.22 (inactive)
8,CCOC(=O)[C@H](Cc1ccccc1)NC(=O)CCC1CC(OC(=O)NCCc2ccc(F)cc2)CC2(CCCC(COC(=O)NCCc3ccccc3OC)O2)O1 (stereo partly specified),0.425 (inactive)
9,COc1ccc(COC(=O)NN=C2C[C@@H](O)[C@@H](O)[C@@H]3[C@@H]4C(=O)N(C5CCCCC5)C(=O)[C@@H]4CC[C@H]23)cc1,9.99 (active)
10,CC(C)=CCCC(C)=CCON=C1C[C@@H](O)[C@@H](O)[C@@H]2[C@@H]3C(=O)N(C4CCCCC4)C(=O)[C@@H]3CC[C@@H]12,2.18 (inactive)
11,COC(=O)[C@@H]1CC[C@H](C)[C@@H](c2ccc(C)cc2)N1C(=O)c1ccc(C=NO[C@@H]2O[C@H](COC(C)=O)[C@@H](OC(C)=O)[C@H](OC(C)=O)[C@H]2OC(C)=O)cc1,-0.013 (inactive)
12,COc1cccc([C@H]2Oc3ccc(OC)cc3C(=NOC[C@@H](O)[C@H]3O[C@@H]4OC(C)(C)O[C@@H]4[C@H]3O)[C@@H]2O)c1,5.05 (inactive)
13,O=C1[C@H]2[C@H]3[C@H](O)[C@H](O)CC(=NO[C@@H]4O[C@H](CO)[C@@H](O)[C@H](O)[C@H]4O)[C@H]3CC[C@H]2C(=O)N1c1cccc(Oc2ccccc2)c1,0.257 (inactive)
14,CCN1C(=O)[C@H]2[C@H]3[C@H](O)[C@H](O)CC(=NOCC(C)C)[C@@H]3CC[C@H]2C1=O,0.344 (inactive)
15,CC(C)C[C@H](NC(=O)CCC1CC(OC(=O)NCc2cccc3ccccc23)CC2(CCCC(COC(=O)NCc3ccccc3)O2)O1)C(=O)NCC(c1ccccc1)c1ccccc1 (stereo partly specified),8.07 (active)
16,COC(=O)CC=C[C@@H](C)[C@@H](C=NOC[C@H]1O[C@H](c2ccccc2)C=C[C@@H]1Oc1ccc(OC)cc1)NS(=O)(=O)c1ccc(C)cc1,4.79 (inactive)
17,C#CCCCON=C1C[C@@H](O)[C@@H](O)[C@@H]2[C@@H]3C(=O)N(c4ccc(F)cc4F)C(=O)[C@@H]3CC[C@H]12,1.04 (inactive)
18,CO[C@H]1COC(=O)[C@@H](Cc2ccccc2)NC(=O)[C@@H](C)COC(=O)CCC[C@@H]1C,-1.19 (inactive)

row,Compound,z-score
1,COc1cccc([C@H]2Oc3ccc(OC)cc3C(=NO[C@@H](C)c3cn([C@H](CO)Cc4ccccc4)nn3)[C@@H]2O)c1,2.52 (inactive)
2,CCOC(=O)NN=C1C[C@@H](O)[C@@H](O)[C@@H]2[C@@H]3C(=O)N(Cc4ccc5c(c4)OCO5)C(=O)[C@@H]3CC[C@H]12,5.49 (inactive)
3,O=C(NN=C1C[C@@H](O)[C@@H](O)[C@@H]2[C@@H]3C(=O)N(C[C@@H]4CCCO4)C(=O)[C@@H]3CC[C@H]12)OCc1ccccc1,1.35 (inactive)
4,CC(C)CON=C1C[C@@H](O)[C@@H](O)[C@@H]2[C@@H]3C(=O)N(c4ccc(F)cc4F)C(=O)[C@@H]3CC[C@H]12,1.17 (inactive)
5,C[C@@H](c1ccccc1)N1C(=O)[C@H]2[C@H]3[C@H](O)[C@H](O)CC(=NO[C@@H]4O[C@H](CO)[C@@H](O)[C@H](O)[C@H]4O)[C@@H]3CC[C@H]2C1=O,-0.091 (inactive)
6,CCOC(=O)[C@H](CC(C)C)NC(=O)CCC1CC(OC(=O)NCc2ccc3c(c2)OCO3)CC2(CCCC(COC(=O)NCC3CCCCC3)O2)O1 (stereo partly specified),1.35 (inactive)
7,O=C1[C@H]2[C@H]3[C@H](O)[C@H](O)CC(=NOC[C@@H](O)COCc4ccco4)[C@H]3CC[C@H]2C(=O)N1C[C@@H]1CCCO1,0.342 (inactive)
8,CCOC(=O)NN=C1C[C@@H](O)[C@@H](O)[C@@H]2[C@@H]3C(=O)N([C@@H](C)c4ccccc4)C(=O)[C@@H]3CC[C@@H]12,-0.308 (inactive)
9,CC(CCN1CCCc2nc(C)c(C)cc21)=NOC(C)CN1CCCCc2nc(C)c(C)cc21 (stereo unspecified),2.12 (inactive)
10,CO[C@H]1COC(=O)[C@H](C)NC(=O)CC=C[C@@H](C)[C@H](OC)COC(=O)[C@@H](OCc2ccccc2)C=C[C@@H]1C,-0.352 (inactive)
11,COC(=O)[C@H](C)NC(=O)CCC1CC(OC(=O)NCCc2ccc(F)cc2)CC2(CCCC(COC(=O)NCc3cccc(C(F)(F)F)c3)O2)O1 (stereo partly specified),9.11 (active)
12,CCOC(=O)CCN1C(=O)[C@H]2[C@H]3[C@H](O)[C@H](O)CC(=NOCC(C)C)[C@H]3CC[C@H]2C1=O,0.0425 (inactive)
13,CCOC(=O)NN=C1C[C@@H](O)[C@@H](O)[C@@H]2[C@@H]3C(=O)N([C@@H](C)c4ccccc4)C(=O)[C@@H]3CC[C@H]12,0.65 (inactive)
14,COc1ccc(O[C@H]2C=C[C@@H](c3ccccc3)O[C@@H]2CON=C(C)CCN2CCc3nc(-c4ccccc4)c(-c4ccccc4)cc3C2)cc1,2.48 (inactive)
15,C#CCCCON=C1C[C@@H](O)[C@@H](O)[C@@H]2[C@@H]3C(=O)N(c4ccc(F)cc4F)C(=O)[C@@H]3CC[C@@H]12,1.22 (inactive)
16,Cc1ccc(S(=O)(=O)N[C@H]2COC(=O)CC=C[C@@H](C)COC(=O)CC=C[C@@H]2C)cc1,0.866 (inactive)
17,CC(C)CON=C1C[C@@H](O)[C@@H](O)[C@@H]2[C@@H]3C(=O)N(C[C@@H]4CCCO4)C(=O)[C@@H]3CC[C@@H]12,-0.441 (inactive)
18,Cc1ccc(S(=O)(=O)OC[C@H]2CN3[C@H](c4ccc(Br)cc4)[C@@H](C)CC[C@H]3C(=O)O2)cc1,3.18 (inactive)
